{"source": "PubChem BioAssay (Tox21)", "note": "Where “and” joins values, the source holds several entries; their conditions need not be identical. Equal entries are not always repeated. Inconclusive results are not listed. A call without a number means that no potency is given here. More than one record can exist for a structure, and the calls need not agree. Calls of active or inactive are those of the source. Calls follow the shape of the dose curve; as a rule, active = well fitted curve in the direction sought with a large enough effect in the repeat runs; inconclusive = weak or mixed curves; inactive = no such curve, though single readings can be large; an effect the other way counts as inactive or inconclusive. Also: nearly all actives have a fitted effect of over 50% in size. Potency is read from the fitted curve at half-maximal effect.", "data": [{"biological_target": "Voltage-gated inwardly rectifying potassium channel KCNH2 (Homo sapiens) (UniProt Q12809)", "sequence (Q12809 whole entry, looked up)": "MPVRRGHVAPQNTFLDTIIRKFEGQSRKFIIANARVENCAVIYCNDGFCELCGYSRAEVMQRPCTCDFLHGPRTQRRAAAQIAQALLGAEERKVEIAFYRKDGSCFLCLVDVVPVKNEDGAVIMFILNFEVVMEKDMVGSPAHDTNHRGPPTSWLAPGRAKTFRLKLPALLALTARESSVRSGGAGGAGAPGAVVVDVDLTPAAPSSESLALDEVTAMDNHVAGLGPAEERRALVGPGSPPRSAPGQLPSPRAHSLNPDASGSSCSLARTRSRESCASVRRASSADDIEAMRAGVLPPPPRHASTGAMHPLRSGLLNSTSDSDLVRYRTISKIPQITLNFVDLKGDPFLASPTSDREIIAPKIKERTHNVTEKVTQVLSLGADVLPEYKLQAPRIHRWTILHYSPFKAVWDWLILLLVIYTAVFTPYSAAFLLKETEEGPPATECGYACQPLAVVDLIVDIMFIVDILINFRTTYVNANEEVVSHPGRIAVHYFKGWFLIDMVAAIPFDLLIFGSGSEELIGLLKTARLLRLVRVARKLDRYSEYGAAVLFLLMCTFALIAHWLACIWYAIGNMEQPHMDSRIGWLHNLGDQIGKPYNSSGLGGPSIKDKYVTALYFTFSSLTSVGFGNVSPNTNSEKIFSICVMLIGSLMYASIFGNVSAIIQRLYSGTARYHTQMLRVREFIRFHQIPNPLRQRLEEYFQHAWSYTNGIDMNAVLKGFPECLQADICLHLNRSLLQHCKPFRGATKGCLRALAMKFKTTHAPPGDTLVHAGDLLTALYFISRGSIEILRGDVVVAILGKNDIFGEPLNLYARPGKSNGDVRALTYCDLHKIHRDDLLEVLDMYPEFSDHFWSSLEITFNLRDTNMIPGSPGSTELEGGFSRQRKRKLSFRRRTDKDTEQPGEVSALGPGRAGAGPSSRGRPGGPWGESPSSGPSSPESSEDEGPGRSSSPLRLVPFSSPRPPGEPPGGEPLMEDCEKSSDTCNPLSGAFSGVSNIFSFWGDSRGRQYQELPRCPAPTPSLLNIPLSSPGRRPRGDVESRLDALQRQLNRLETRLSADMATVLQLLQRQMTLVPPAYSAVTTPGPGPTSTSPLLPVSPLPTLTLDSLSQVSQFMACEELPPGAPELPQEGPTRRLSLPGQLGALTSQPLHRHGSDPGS", "assay": "Human Ether-a-go-go-Related Gene (hERG) channel small molecule antagonists: fluorescence cell-based qHTS assay (AID 1671200)", "conditions": "hERG-U2OS cells, FluxOR thallium flux fluorescence; series mostly up to 76.8 µM", "summary_of_the_method": "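Quantitative HTS in hERG-U2OS cells: thallium entry through the channel reports activity, read as continuous 480/540 nm fluorescence over 2 min after stimulus addition.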", "values": [{"smiles": "CCCN(CCC)C(=O)C(CCC(=O)OCCCN1CCN(CCOC(=O)Cc2c(C)n(C(=O)c3ccc(Cl)cc3)c3ccc(OC)cc23)CC1)NC(=O)c1ccccc1", "note": "(stereo not given)", "Potency": "0.301 µM (active)"}, {"smiles": "C[C@]12CCC(=O)C=C1CC[C@@H]1[C@@H]2[C@@H](O)C[C@@]2(C)[C@H]1CC[C@]2(O)C(=O)COC(=O)CCC(=O)O", "Potency": "inactive"}, {"smiles": "CC[C@H]1O[C@]2(CC[C@@H]1C)C[C@@H]1C[C@@H](C/C=C(\\C)C[C@@H](C)/C=C/C=C3\\CO[C@@H]4[C@H](O)C(C)=C[C@@H](C(=O)O1)[C@]34O)O2", "Potency": "inactive"}, {"smiles": "CCCCN1C(=O)[C@@H]([C@H](O)C2CCCCC2)NC(=O)C12CCN(Cc1ccc(Oc3ccc(C(=O)O)cc3)cc1)CC2", "Potency": "19.5 µM (active)"}, {"smiles": "CN(C)c1ccc(SC#N)cc1", "Potency": "inactive"}, {"smiles": "Nc1ccc2c3c(cccc13)-c1ccccc1-2", "Potency": "inactive"}]}, {"biological_target": "Cytochrome P450 3A4 (Homo sapiens) (UniProt P08684)", "sequence (P08684 whole entry, looked up)": "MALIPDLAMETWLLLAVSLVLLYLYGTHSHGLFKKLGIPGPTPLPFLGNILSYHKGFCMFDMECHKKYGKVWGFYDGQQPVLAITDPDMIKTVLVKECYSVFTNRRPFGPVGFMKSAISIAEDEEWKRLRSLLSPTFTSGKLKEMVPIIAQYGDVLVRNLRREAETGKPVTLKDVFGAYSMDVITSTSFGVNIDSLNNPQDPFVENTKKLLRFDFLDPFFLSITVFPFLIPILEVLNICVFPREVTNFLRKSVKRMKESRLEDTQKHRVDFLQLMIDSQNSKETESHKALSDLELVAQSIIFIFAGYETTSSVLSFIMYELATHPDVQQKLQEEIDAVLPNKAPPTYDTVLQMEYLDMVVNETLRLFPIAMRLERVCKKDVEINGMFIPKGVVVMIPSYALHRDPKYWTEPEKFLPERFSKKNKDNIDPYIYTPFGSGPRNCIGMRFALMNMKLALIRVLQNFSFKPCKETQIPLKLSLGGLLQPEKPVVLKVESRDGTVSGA", "assay": "Cytochrome P450 Family 3 Subfamily A Member 4 (CYP3A4) small molecule antagonists: luciferase reporter qHTS assay (AID 1671201)", "conditions": "P450-Glo CYP3A4 enzyme, luciferin luminescence, 1 h; series mostly up to 115 µM", "summary_of_the_method": "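Inhibition of CYP3A4 is measured as loss of light: the enzyme converts a proluciferin substrate to luciferin, detected luminescently. Reaction ran 1 h at room temperature with NADPH regeneration after a 10 min compound preincubation.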", "values": [{"smiles": "CCCCCOC(=O)CCCC", "Potency": "inactive"}, {"smiles": "C=CC(=O)OCCn1c(=O)n(CCOC(=O)C=C)c(=O)n(CCOC(=O)C=C)c1=O", "Potency": "0.2 µM (active)"}, {"smiles": "CCC(Cl)C(Cl)C(Cl)CC(Cl)C(Cl)C(C)Cl", "note": "(stereo not given)", "Potency": "inactive"}, {"smiles": "CCN(Cc1cccnc1)C(=O)c1cccc(Cl)c1[C@]1(C)C(=O)N(Cc2ccc(OC)cc2OC)c2ccc(Cl)cc21", "Potency": "0.132 µM (active)"}, {"smiles": "c1ccc(CSCc2ccccc2)cc1", "Potency": "inactive"}, {"smiles": "C=C(C)C(=O)OCC[N+](C)(C)C", "Potency": "inactive"}, {"smiles": "CC/C(=C(\\c1ccc(O)cc1)c1ccc(OCCN(C)C)cc1)c1ccccc1", "Potency": "12.7 µM (active)"}, {"smiles": "CCC1OCC(COc2ccc(Oc3ccccc3)cc2)O1", "note": "(stereo not given)", "Potency": "inactive"}, {"smiles": "CCCCCCOC(=O)c1ccc(O)cc1", "Potency": "79.8 µM (active) and inactive"}, {"smiles": "O=C1c2c(O)ccc(Nc3ccc(CCO)cc3)c2C(=O)c2c([N+](=O)[O-])ccc(O)c21", "Potency": "31.7 µM (active)"}, {"smiles": "O=C(c1ccc(O)cc1O)c1ccc(O)cc1O", "Potency": "5.03 µM (active) and 8.94 µM (active)"}, {"smiles": "C[C@]12CCC(=O)C=C1CC[C@@H]1[C@@H]2[C@@H](O)C[C@@]2(C)[C@H]1CC[C@]2(O)C(=O)COC(=O)CCC(=O)O", "Potency": "inactive"}, {"smiles": "Nc1ccc2cc(S(=O)(=O)O)cc(O)c2c1N=Nc1ccccc1C(F)(F)F", "Potency": "inactive"}, {"smiles": "O=C(Oc1cccc2cccnc12)c1ccccc1", "Potency": "inactive"}, {"smiles": "CC1(C)CCC(C)(C)c2cc(C(=O)Nc3ccc(C(=O)O)cc3)ccc21", "Potency": "inactive"}, {"smiles": "O=C(Oc1ccccc1)c1ccccc1C(=O)Oc1ccccc1", "Potency": "inactive"}, {"smiles": "O=C1C=CC(=O)N1", "Potency": "inactive"}, {"smiles": "CCCCCCCC/C=C\\CCCCCCCCOCCO", "Potency": "11.6 µM (active)"}, {"smiles": "CC[C@H]1O[C@]2(CC[C@@H]1C)C[C@@H]1C[C@@H](C/C=C(\\C)C[C@@H](C)/C=C/C=C3\\CO[C@@H]4[C@H](O)C(C)=C[C@@H](C(=O)O1)[C@]34O)O2", "Potency": "5.59 µM (active)"}, {"smiles": "CN(C)c1ccc(C2(c3ccc(N(C)C)cc3)OC(=O)c3cc(N(C)C)ccc32)cc1", "Potency": "2 µM (active)"}, {"smiles": "CCCCN1C(=O)[C@@H]([C@H](O)C2CCCCC2)NC(=O)C12CCN(Cc1ccc(Oc3ccc(C(=O)O)cc3)cc1)CC2", "Potency": "17.8 µM (active)"}, {"smiles": "CCCCCCCCCCCC[N+](C)(C)CCCCCCCCCCCC", "Potency": "35.6 µM (active)"}, {"smiles": "CN(C)c1ccc(SC#N)cc1", "Potency": "inactive"}, {"smiles": "Nc1ccc2c3c(cccc13)-c1ccccc1-2", "Potency": "18 µM (active)"}, {"smiles": "CC(C)(C)CC(C)(C)c1ccc(OCCOCC[N+](C)(C)Cc2ccccc2)cc1", "Potency": "inactive"}, {"smiles": "Oc1ccc2cc(SSc3ccc4cc(O)ccc4c3)ccc2c1", "Potency": "14.2 µM (active) and 31.7 µM (active)"}, {"smiles": "CCc1cc(Cc2cc(CC)cc(C(C)(C)C)c2O)c(O)c(C(C)(C)C)c1", "Potency": "17.8 µM (active)"}, {"smiles": "CCCN(CCC)c1c([N+](=O)[O-])cc(C(F)(F)F)c(N)c1[N+](=O)[O-]", "Potency": "12.6 µM (active)"}, {"smiles": "C=CC(=O)OCC(CO)(COCC(COC(=O)C=C)(COC(=O)C=C)COC(=O)C=C)COC(=O)C=C", "Potency": "0.395 µM (active)"}, {"smiles": "NC(=O)C1(N2CCCCC2)CCN(CCCN2c3ccccc3CCc3ccc(Cl)cc32)CC1", "Potency": "inactive"}, {"smiles": "O=CC=C(c1ccccc1)c1ccccc1", "Potency": "inactive"}, {"smiles": "Cc1ccc(O)c2ncccc12", "Potency": "inactive"}, {"smiles": "C/C=C(\\C)C(=O)OCc1ccccc1", "Potency": "inactive"}, {"smiles": "O=c1[nH]sc2ccccc12", "Potency": "39.9 µM (active)"}]}]}
